High-throughput results (PubChem BioAssay)
Most compounds without a hit are left out; they make up all but 19% or so of the library.
uPA surface inh: qHTS for Inhibitors of Cell Surface uPA Generation; Potency, µM (series often up to 38.3 µM), usual class: inhibitors; 330,000 compounds, 0.31% hits; cell surface uPA generation assay, qHTS; active = well fitted inhibition curve with a large enough effect; inconclusive = small, poorly fitted or top-dose-only effect; inactive = no such curve, though single readings can be large or run the other way; tested in mouse RAW 264.7 cells; also: nearly all actives have a fitted effect of over 55% in size
DT40 TDP1 no CPT: qHTS for Inhibitors of human tyrosyl-DNA phosphodiesterase 1 (TDP1): qHTS in cells in absence of CPT; DT40 Tdp1-/- hTDP1 cells, no CPT, ATP luminescence, 48 h; Potency, µM (top dose mostly 46.2 µM), most hits filed as inhibitors; 420,000 compounds, 15% hits; also: nearly all actives have a fitted effect of over 55% in size
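A cellular qHTS used chicken DT40 cells lacking endogenous Tdp1 but carrying stably transfected human TDP1. Compounds were applied without camptothecin, and cell growth kinetics were judged by ATP-dependent luminescence after ≥48 hr.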
HT1080 IDH1KD tx: qHTS for induction of synthetic lethality in tumor cells producing 2HG: qHTS for the HT-1080-IDH1KD cell line | HT-1080 IDH1 knockdown viability, ATP luminescence, 48 h | Potency, µM (doses to about 46.1 µM), most hits filed as cytotoxic | 360,000 compounds, 2% hits
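CellTiter-Glo luminescence after 48 h compound exposure at 37 degrees C of IDH1-knockdown HT-1080 cells in 5% FBS RPMI. %Activity scaled between DMSO wells and cell-free media wells, with curves fitted and assigned curve classes.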
IL1B secr inh: qHTS for Inhibitors of Inflammasome Signaling: IL-1-beta AlphaLISA Primary Screen; THP-1 LPS/ATP IL-1B secretion, AlphaLISA, 16 h; active compounds read low; activity change, % at 57.5 µM; 360,000 compounds, 4.7% hits; AID 743279, 2014; in the data active = activity change below about -50%; inconclusive = mostly about -30% to -49%
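Secreted IL-1B measured by AlphaLISA bead assay after 16 h compound exposure of THP-1 cells; compounds (final up to 57.5 uM) added 1 h before LPS (250 ng/mL) and ATP (1.25 mM) stimulation; lower signal means less secretion.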
HT1080NT lethal: qHTS for induction of synthetic lethality in tumor cells producing 2HG: qHTS for the HT-1080-NT fibrosarcoma cell line; HT-1080-NT fibrosarcoma viability, CellTiter-Glo ATP luminescence, 48 h; Potency, µM (top dose mostly 46.1 µM), hits mostly cytotoxic; 360,000 compounds, 1.6% hits;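 also: NT is the 2HG producing partner of a matched IDH1 knockdown line; nearly all actives have a fitted effect of over 55% in size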
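Compounds were tested in concentration-response format on HT-1080-NT cells for 48 hours at 37 degrees C. Cell viability came from CellTiter-Glo luminescence; curves were classified by r2, response magnitude and activity.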
DT40 TDP1 CPT: qHTS for Inhibitors of human tyrosyl-DNA phosphodiesterase 1 (TDP1): qHTS in cells in presence of CPT. chicken DT40 Tdp1-/-;hTDP1 cells + 20 nM CPT, ATP luminescence, 48 h. Potency, µM (series often up to 46.2 µM), hits mostly inhibitors. 420,000 compounds, 12% hits; also: nearly all actives have a fitted effect of over 55% in size
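Chicken DT40 Tdp1-/- cells stably complemented with human TDP1 were seeded at 400 cells/well in medium containing 20 nM camptothecin, exposed to pin-transferred compounds, and grown at 37 °C for at least 48 hr. Viability was read as ATP luminescence.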
Hits are given with their value; – = inactive; ? = inconclusive; · = no result given. Unless noted, calls follow the shape of the dose curve; as a rule, active = well fitted curve in the direction sought with a large enough effect; inconclusive = small, poorly fitted or top-dose-only effect, or another doubt; inactive = no such curve, though single readings can be large; an effect the other way counts as inactive or inconclusive.

SMILES	uPA surface inh	DT40 TDP1 no CPT	HT1080 IDH1KD tx	IL1B secr inh	HT1080NT lethal	DT40 TDP1 CPT
Cc1cc(C)cc(NC(=O)Cn2c(C(F)(F)F)nc3ccccc32)c1	·	–	·	·	·	–
Fc1ccc(/C=C/c2ccc3ccccc3n2)cc1	·	2.8µM	·	·	·	2.8µM
NC(=O)C1(N2CCCCC2)CCN(C(=O)c2cc(COc3c(F)cccc3F)on2)CC1	·	?	–	–	–	?
O=[N+]([O-])c1cccnc1Oc1ccc(OCc2ccccc2)cc1	–	–	–	?	–	–
Cc1ccc(S(=O)(=O)N(CC(=O)Nc2cccc(C(F)(F)F)c2)C(=O)N2CCN(C)CC2)cc1	–	–	–	?	–	–
CC(=O)Nc1nc(C)c(-c2csc(Nc3cccc([N+](=O)[O-])c3)n2)s1	–	5.2µM	?	-51	?	8.2µM
CSCc1cc(C(=O)NC2CC2)c(N)s1	·	?	–	–	–	?
COc1ccc(Cc2nc(C(=O)Nc3ccc(Cl)cc3)cs2)cc1	–	–	?	–	–	–
CCCC(=O)Oc1ccccc1C1SCc2cc(C)c(C)cc2CS1	–	26µM	?	–	–	18µM
Cc1cc(=O)[nH]c(N/N=C/c2ccc(OC(=O)c3cccnc3)cc2)n1	–	–	–	–	–	–
COc1ccc(/C=C2\CCc3ccccc3C2=O)cc1OC	–	?	–	–	–	?
O=C(CC(C(=O)O)c1cccc(Br)c1)c1ccc(Cl)cc1 (stereo not drawn)	–	–	–	–	–	–
CN1OC[C@@H]2CN(Cc3ccccc3)[C@H](c3ccc(-n4ccnc4)cc3)C[C@@H]21	·	–	–	–	–	–
CN(C)CCN(C(=O)c1cc(Cl)sc1Cl)c1nc2ccc(F)cc2s1	–	–	–	–	–	–
NC(=O)c1cccc(-c2ccnc3c2CC(C(=O)NCc2ccccc2)O3)c1 (stereo not drawn)	·	1.3µM	?	–	?	0.581µM
CN(C)c1ccc(N=C/C=C2\N(C)c3ccccc3C2(C)C)cc1	–	4.1µM	?	-89	?	5.2µM
Nc1ccc2c(c1)OC1(CCCC1)O2	–	–	–	–	–	–
CC(C)C(=O)NCCc1nc2ccccc2n1CCc1ccccc1	–	21µM	–	-63	–	?
CCn1cc(/C=C(\NC(=O)c2ccccc2)C(=O)NCCN2CCOCC2)c2ccccc21	·	?	–	–	–	?
COC(=O)CSc1nnc2n(-c3ccc(OC)cc3)c(=O)c3c4c(sc3n12)CCCCC4	–	–	–	–	–	–
O=C(c1cc(-c2ccco2)nc2ccccc12)N1CCN(c2ccc(F)cc2)CC1	–	13µM	–	–	–	21µM
CN(C)c1nc2c(N)ncnc2n1C1OC(CO)C(O)C1O (stereo not drawn)	–	–	–	–	–	–
C/C(Cl)=C\Cn1c(O)c(N=O)c2ccccc21	–	–	?	-98.3	–	–
Cc1cc(C)n2nc(C(=O)OCC(=O)Nc3cc(S(=O)(=O)N4CCOCC4)ccc3Cl)nc2n1	–	–	–	–	–	–
COc1cccc(-c2noc(C3CCCN(C(=O)CC(C)(C)C)C3)n2)c1 (stereo not drawn)	–	?	–	–	–	16µM
SMILES	uPA surface inh	DT40 TDP1 no CPT	HT1080 IDH1KD tx	IL1B secr inh	HT1080NT lethal	DT40 TDP1 CPT
Cc1cc(C)nc(N2CCC(C(=O)NCCc3ccccc3)CC2)n1	–	9.2µM	–	–	–	8.2µM
CC(=O)Nc1cccc(-c2ccnc3c2CC(C(=O)NCc2ccncc2)O3)c1 (stereo not drawn)	·	–	–	–	–	–
Cc1ncoc1C(=O)Nc1ccc(Oc2ccccc2)cc1	·	–	–	–	–	–
CCCOc1ccc(C2c3c(oc4ccccc4c3=O)C(=O)N2c2nc(C)c(C(=O)OCC)s2)cc1 (stereo not drawn)	·	–	·	·	·	–
COc1cc(-c2nnc(COC(=O)c3ccc(C)o3)o2)cc(OC)c1OC	–	?	–	–	–	?
CS(=O)(=O)N1CCN(c2ccc(NC(=O)C(c3ccccc3)c3ccccc3)cc2)CC1	–	?	–	–	–	–
Cc1c(C(=O)NNC(=O)c2ccccc2O)oc2ccccc12	·	?	–	–	–	?
COc1ccccc1/C=C/c1nc2ccccc2c(=O)o1	?	–	–	–	–	–
COc1ccc(N2CCN(CC(O)COC(c3ccc(F)cc3)c3ccc(F)cc3)CC2)cc1 (stereo not drawn)	–	29µM	–	–	?	18µM
CC1=C(C(=O)Nc2ccccc2)C(c2ccccc2C)n2nc(SCC(=O)c3ccc(C)cc3)nc2N1 (stereo not drawn)	·	18.4µM	·	·	·	5.8µM
CCOC(=O)C1Nc2ccccc2C2C(O)C(O)CC12 (stereo not drawn)	?	?	?	–	?	29.1µM
Cc1sc(NC(=O)c2ccccc2)c(C(c2ccccn2)N2CCN(CCO)CC2)c1C (stereo not drawn)	–	9.2µM	–	–	–	10µM
O=[N+]([O-])c1c(NCc2ccco2)ccc2nonc12	–	–	–	·	–	–
COc1cc(C2c3cc4c(cc3CC3COC(=O)N32)OCO4)cc(OC)c1OC (stereo not drawn)	–	0.92µM	1.03µM	–	1.3µM	0.82µM
Cc1ccc(S(=O)(=O)c2nc(-c3ccccc3F)oc2N2CCCCC2)cc1	·	15µM	·	·	·	?
COc1ccc(N2CCN(C(CNC(=O)C(=O)NCCc3ccccc3)c3cccnc3)CC2)cc1 (stereo not drawn)	·	16µM	·	·	·	15µM
CCn1c(-c2cccc(OC)c2)nc2cc(NC(C)=O)cc(C(=O)N3CCC[C@H]3C(=O)OC)c21	·	–	·	·	·	–
CC(Sc1ccsc1[N+](=O)[O-])C(=O)N1CCN(c2ccccn2)CC1 (stereo not drawn)	–	–	–	–	–	–
Cc1cccc2c1N(CCCOc1ccc(C(C)(C)C)cc1)C(=O)C2=O	?	18.4µM	–	–	–	?
C/C(=N\NC(=S)NC1CCCCC1)c1cccc(C(F)(F)F)c1	–	23.1µM	–	–	–	20.6µM
CCOc1cc(C(=O)N2CC(=O)Nc3ccc(C)cc3C2c2ccccc2)cc(OCC)c1OCC (stereo not drawn)	·	21µM	·	·	·	18µM
